Laboratory results published in PubChem BioAssay (Tox21).
Records with an inconclusive call do not appear. Calls of active or inactive are those of the source. Unless noted, calls follow the shape of the dose curve; as a rule, active = well fitted curve in the direction sought with a large enough effect in the repeat runs; inconclusive = weak or mixed curves; inactive = no such curve, though single readings can be large; an effect the other way counts as inactive or inconclusive.

Key:
[1] = qHTS assay for small molecules that induce genotoxicity in human embryonic kidney cells expressing luciferase-tagged ATAD5 - cell viability (AID 651634; calls by dose curve; also: nearly all actives have a fitted effect of over 25% in size)
Outline: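 Fluorescence from CellTiter-Fluor, reporting protease activity within live cells, served as the viability read-out. HEK293T cells carrying luciferase-tagged ATAD5 had been treated with compound for 15.5 hr at 37C.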

[2] = qHTS assay for small molecule disruptors of the mitochondrial membrane potential - cell viability (AID 720634; calls by dose curve;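 also: human HepG2 liver cancer cells; series mostly up to about 83 µM; nearly all actives have a fitted effect of over 20% in size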)
Outline: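 Cells: HepG2, 2,000/well, attached overnight. Compound 1 hr, 37 C/5% CO2. +m-MPI dye, +CellTiter-Glo 30 min RT. Readout: luminescence (ATP).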

[3] = qHTS assay for small molecule disruptors of the mitochondrial membrane potential (AID 720635); also: potency is read from the fitted curve at half-maximal effect
Outline: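 Mitochondrial membrane potential tracked with Mito-MPS dye, red aggregates (ex 540/em 590 nm) against green monomers (ex 490/em 535 nm). Compound treatment 1 hr at 37C, dye 30 min in HepG2.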

[4] = qHTS assay to test for compound auto fluorescence at 590 nm (red) in HepG2 cells (AID 720674)
Outline: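 1 hr compound incubation on HepG2 cells, 37 C, 5% CO2; plate read ex 540 nm / em 590 nm; intensities reported as Rose Bengal sodium equivalents.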

[5] = qHTS assay to test for compound auto fluorescence at 535 nm (green) in HepG2 cells (AID 720675)
[6] = qHTS assay to test for compound auto fluorescence at 460 nm (blue) in HEK293 cells (AID 720678)
Outline: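 HEK293 cells (2,000 per well, medium with 10% dialyzed FBS) attached for 4-5 hr at 37C, then received compound and stood overnight at 37C, 5% CO2. Blue fluorescence was read at Ex/Em 405/460 nm and expressed relative to triamterene.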

[7] = qHTS assay to test for compound auto fluorescence at 590 nm (red) in HEK293 cells (AID 720679)
Outline: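 HEK293 cells (2,000/well, medium with 10% dialyzed FBS) attached for 4-5 hr at 37C, received 23 nL compound and were incubated overnight at 37C, 5% CO2. Red fluorescence was then read at 540/590nm Ex/Em, referenced to Rose Bengal sodium.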

[8] = qHTS assay for small molecules that induce genotoxicity in human embryonic kidney cells expressing luciferase-tagged ATAD5 (AID 651632); also: nearly all actives have a fitted effect of over 15% in size
Outline: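 ATAD5-luc HEK293T, 2,000 cells/well; cpd or DMSO pin-transferred; 16 hr, 37C/5% CO2; Amplite 30 min RT; luminescence.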

[9] = qHTS assay for small molecule agonists of the p53 signaling pathway - cell viability (AID 651633; calls by dose curve;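 also: p53RE-bla HCT reporter cells with a stable beta-lactamase p53 reporter; series mostly up to about 83 µM; nearly all actives have a fitted effect of over 30% in size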)
Outline: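 Viability counter-read: CellTiter-Glo luminescence (30 min, room temperature) in the same p53RE-bla plates. These plates had been exposed to compounds for 16 h at 37 C.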
% is scaled to controls: 0 for no effect and ±100 for the full control effect.

CC(CC=O)CCCC(C)(C)O (centres undefined)
inactive: Potency [1] | outcome [2] | Potency [3] | outcome [4] | outcome [5] | outcome [6] | outcome [7]

N[C@@H](CCC(=O)Nc1ccc([N+](=O)[O-])cc1)C(=O)O
inactive: Potency [8] | Potency [1] | outcome [2] | outcome [5] | outcome [6] | outcome [7]

CCCCNc1ccc(C(=O)OCCN(C)C)cc1
inactive: outcome [9] | Potency [1] | outcome [2] | Potency [3] | fluorescence, relative to Rose Bengal [4] -0.178% [at 18.6 µM] | fluorescence, % of fluorescein control [5] -0.0004% [at 18.6 µM] | fluorescence, % of triamterene [6] 0.259% [at 18.6 µM] | fluorescence, % of fluorescent control [7] 0.151% [at 18.6 µM]

O=C(CS(=O)Cc1ccco1)NC/C=C\COc1cc(CN2CCCCC2)ccn1 (centres undefined)
inactive: Potency [8] | Potency [1] | outcome [2] | outcome [4] | outcome [5] | outcome [7]

OC[C@H](Cc1cccc(O)c1)[C@H](CO)Cc1cccc(O)c1
inactive: Potency [8] | Potency [1] | outcome [2] | outcome [5] | outcome [6] | outcome [7]

O=C(Nc1ccc(Cl)c(Cl)c1)C1CC1
active: Potency [3] 11.9 µM
inactive: Potency [1] | outcome [4] | outcome [5] | outcome [6] | outcome [7]

CC(=O)c1ccc2c(c1)Cc1ccccc1-2
inactive: Potency [1] | outcome [2] | outcome [4] | outcome [5] | outcome [6] | outcome [7]

COc1cc(NS(=O)(=O)c2ccc(N)cc2)nc(OC)n1
inactive: outcome [9] | Potency [1] | outcome [2] | Potency [3] | fluorescence, relative to Rose Bengal [4] -0.297% [at 18.6 µM] | fluorescence, % of fluorescein control [5] -0.149% [at 18.6 µM] | fluorescence, % of triamterene [6] 0.216% [at 18.6 µM] | fluorescence, % of fluorescent control [7] -0.0598% [at 18.6 µM]

CCCOC(OCCC)OCCC
inactive: Potency [1] | outcome [2] | outcome [4] | outcome [5] | outcome [6] | outcome [7]

O=C(OCC(COC(=O)c1cccnc1)(COC(=O)c1cccnc1)COC(=O)c1cccnc1)c1cccnc1
inactive: Potency [8] | Potency [1] | outcome [2] | outcome [4] | outcome [5] | outcome [6] | outcome [7]

CCCN1C[C@H](CSC)C[C@@H]2c3cccc4[nH]cc(c34)C[C@H]21
inactive: outcome [9] | Potency [1] | outcome [2] | Potency [3] | outcome [4] | outcome [5] | outcome [6] | outcome [7]

N[C@@H](CCC(=O)N[C@@H](CS)C(=O)NCC(=O)O)C(=O)O
inactive: outcome [9] | Potency [1] | outcome [2] | Potency [3] | outcome [4] | outcome [5] | outcome [6] | outcome [7]

COc1ccc(C2CNC(=O)C2)cc1OC1CCCC1 (centres undefined)
inactive: outcome [9] | Potency [1] | outcome [2] | Potency [3] | fluorescence, relative to Rose Bengal [4] -0.195% [at 18.6 µM] | fluorescence, % of fluorescein control [5] 0.104% [at 18.6 µM] | fluorescence, % of triamterene [6] 0.004% [at 18.6 µM] | fluorescence, % of fluorescent control [7] -0.255% [at 18.6 µM]

CC(=O)Nc1ccc(S(=O)(=O)Cl)cc1
inactive: Potency [1] | outcome [2] | outcome [4] | outcome [5] | outcome [6] | outcome [7]

COc1ccc(S(=O)(=O)N2c3ccc(Cl)cc3[C@@](O)(c3ccccc3Cl)[C@H]2C(=O)N2CCC[C@@H]2C(N)=O)cc1OC
inactive: outcome [9] | Potency [1] | outcome [2] | Potency [3] | outcome [4] | outcome [5] | outcome [7]

CC(C)(C)OC(=O)c1ccc(O)cc1
inactive: outcome [9] | Potency [1] | outcome [4] | outcome [5] | outcome [6] | outcome [7]

N[C@@H](COP(=O)(O)O)C(=O)O
inactive: outcome [9] | Potency [1] | outcome [2] | Potency [3] | outcome [4] | outcome [5] | outcome [6] | outcome [7]

CC[C@H](C)C(=O)O[C@H]1C[C@H](O)C=C2C=C[C@H](C)[C@H](CC[C@@H](O)C[C@@H](O)CC(=O)O)[C@H]21
inactive: Potency [8] | Potency [1] | outcome [2] | outcome [5] | outcome [7]

O=S(=O)(O)c1ccc2cc(O)c(S(=O)(=O)O)cc2c1
inactive: Potency [8] | Potency [1] | outcome [2] | outcome [4] | outcome [5] | outcome [7]

CC(C)C(=O)OCCc1ccccc1
inactive: outcome [9] | Potency [1] | outcome [2] | outcome [4] | outcome [5] | outcome [6] | outcome [7]

COc1ccc2c(c1OC)C(=O)O[C@@H]2[C@H]1c2c(cc3c(c2OC)OCO3)CCN1C
inactive: outcome [2] | Potency [3] | outcome [4] | outcome [5] | outcome [6] | outcome [7]

COC(=O)[C@@H]1[C@H]2C[C@H]3c4[nH]c5ccccc5c4CCN3C[C@@H]2CC[C@@H]1O
inactive: outcome [9] | Potency [1] | outcome [2] | outcome [4] | outcome [5] | outcome [6] | outcome [7]

C[Si](C)=O
inactive: activity change, negative = cytotoxicity [9] 15.5% [at 8.08 µM] | activity, negative = cytotoxicity [1] 11.6% [at 8.08 µM] | activity change, negative = cytotoxicity [2] 4.91% [at 8.08 µM] | fluorescence, % of fluorescein control [5] 0.004% [at 9.17 µM] | fluorescence, % of triamterene [6] -0.115% [at 9.17 µM] | fluorescence, % of fluorescent control [7] -0.238% [at 9.17 µM]

CCCCCCCCCCl
inactive: Potency [1] | outcome [2] | Potency [3] | outcome [5] | outcome [7]
